Shown are actives, neighbours in structure and some others; about 3.3% of the full set was active somewhere.
Cl transport mod = modulators of human KCC2 chloride dependent transport; 190,000 compounds, 2.2% hits; KCC2 cells, thallium flux FluoZin-2 fluorescence; B-score of Tl+ flux slope (higher = more flux/activation; lower = inhibition) at 10 µM; Q9H2X9;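 active = thallium flux slope and its plate-corrected score both differing from the plate sample mean at a set confidence after two filtering rounds, in either direction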;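 also: slope of fluorescence scaled to starting intensity during 10 to 20 s after thallium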
Target sequence (Q9H2X9 whole entry, looked up): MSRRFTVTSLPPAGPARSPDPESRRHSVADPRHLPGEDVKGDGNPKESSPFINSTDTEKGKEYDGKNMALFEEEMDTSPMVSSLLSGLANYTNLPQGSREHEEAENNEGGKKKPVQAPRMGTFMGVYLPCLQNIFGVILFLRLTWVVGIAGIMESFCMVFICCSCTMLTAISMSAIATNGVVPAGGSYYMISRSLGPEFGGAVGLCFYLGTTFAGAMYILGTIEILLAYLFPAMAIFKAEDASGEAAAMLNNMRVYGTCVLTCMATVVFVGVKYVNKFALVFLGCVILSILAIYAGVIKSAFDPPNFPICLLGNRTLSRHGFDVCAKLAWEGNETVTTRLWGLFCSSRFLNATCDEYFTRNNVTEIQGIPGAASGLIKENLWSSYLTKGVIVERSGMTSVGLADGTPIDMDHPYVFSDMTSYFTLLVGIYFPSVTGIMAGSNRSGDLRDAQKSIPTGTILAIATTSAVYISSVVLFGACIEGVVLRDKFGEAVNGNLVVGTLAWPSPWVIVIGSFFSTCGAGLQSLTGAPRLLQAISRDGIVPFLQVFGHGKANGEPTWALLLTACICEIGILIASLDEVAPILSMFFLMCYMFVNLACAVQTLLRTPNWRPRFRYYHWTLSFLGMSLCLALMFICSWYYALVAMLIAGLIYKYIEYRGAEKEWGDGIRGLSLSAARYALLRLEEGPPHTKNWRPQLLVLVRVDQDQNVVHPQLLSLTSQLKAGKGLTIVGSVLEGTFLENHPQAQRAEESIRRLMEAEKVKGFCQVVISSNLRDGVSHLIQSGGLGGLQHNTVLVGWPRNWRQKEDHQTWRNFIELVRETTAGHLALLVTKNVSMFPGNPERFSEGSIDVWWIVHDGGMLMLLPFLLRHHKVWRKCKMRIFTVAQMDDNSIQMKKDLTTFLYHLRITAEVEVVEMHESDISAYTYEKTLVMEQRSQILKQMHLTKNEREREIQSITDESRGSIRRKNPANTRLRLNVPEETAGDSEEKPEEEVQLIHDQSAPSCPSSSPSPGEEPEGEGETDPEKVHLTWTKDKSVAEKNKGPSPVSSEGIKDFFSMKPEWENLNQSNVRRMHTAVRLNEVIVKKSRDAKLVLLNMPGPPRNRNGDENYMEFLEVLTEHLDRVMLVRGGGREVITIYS
Calb FLC = affects C. albicans growth with fluconazole; AID 1979; C. albicans CaCi-2 (fluconazole-resistant clinical isolate) + fluconazole, Alamar Blue growth, 48 h; growth inhibition, % (test concentration not listed); 300,000 compounds, 0.57% hits;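 active = growth inhibition above about 58% in most replicates, limit read from the data, passing the limit was not always enough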;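 also: all wells also contain fluconazole at 8 µg/ml as a sub-toxic cotreatment; 0% = median of DMSO wells and 100% = median of geldanamycin control wells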
PHOSPHO1 inh = blocks human PHOSPHO1 phosphatase activity | recombinant PHOSPHO1, absorbance phosphatase assay | 290,000 compounds, 1.1% hits | Q8TCT1 | AID 1565 | inhibition, % at 13.3 µM; in the data active = inhibition above about 60%
Cardio protect = protects H9c2 cardiomyocytes from peroxide injury; H2O2 injury protection, ATPLite, 2 h; protection from H2O2 cell death, % at 20 µM; 360,000 compounds, 0.63% hits; AID 588492;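 active = compounds giving at least 50% protection of heart cells from peroxide-induced death in the single-dose screen, raw or plate-pattern-corrected value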;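 also: 0% = DMSO wells with peroxide and 100% = DMSO wells without peroxide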
Efflux pump mplx = antifungal efflux pump inhibition, Nile Red retention; S. cerevisiae Candida pump triplex; inhibition, % at 10 µM; 330,000 compounds, 0.44% hits;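 active = plate passing quality check with inhibition over a set limit, or well fluorescence over plate mean plus 4 SD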;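 also: Nile Red retained in pooled yeast measured as flow cytometry median fluorescence; 0% = buffer negative control and 100% = Enniatin B positive control; higher means more Nile Red kept so more efflux inhibition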
An asterisk follows results filed as active; ? = inconclusive; . = not tested or not shown.

SMILES	Cl transport mod	Calb FLC	PHOSPHO1 inh	Cardio protect	Efflux pump mplx
Nc1nc(Oc2ccc(F)cc2)c(Br)c(=O)[nH]1	.	0	3	6	0
O=C(CSc1nccc(=O)[nH]1)N1N=C2/C(=C/c3ccco3)CCCC2C1c1ccco1 (configuration not stated)	-0.1	-4	-43	-7	0
Clc1cccc(NCc2nnc(SCc3ccc(Cl)cc3Cl)o2)c1	0.072	1	-9	-23	0
CCOc1ccccc1C1C2=C(COC2=O)Nc2cc3c(cc21)OCO3 (configuration not stated)	-0.01	83*	6	4	0
CCCN(CC(=O)Nc1ccccc1C)C(=O)Cc1n[nH]c(=O)c2ccccc12	.	.	.	60*	0
COc1ccccc1NC(=O)C1CCN(S(=O)(=O)c2cccc3nonc23)CC1	.	-3	32	0	0
CC1(C)Cc2c(cnn2-c2ccc(F)cc2)C(NC(=O)CCc2ccncc2)C1 (configuration not stated)	.	3	22	3	.
CN(C)c1ccc(C(C(=O)NCC2CCCO2)N(Cc2ccco2)C(=O)c2snc(C(N)=O)c2N)cc1 (configuration not stated)	.	2	40	52*	0
O=[N+]([O-])c1cccc(-c2cc(-c3cc(Br)ccc3O)[nH]n2)c1	.	84*	23	-23	2
CC[C@H](C)Cc1cn([C@@H](CCCN=C(NC(=O)OC(C)(C)C)NC(=O)OC(C)(C)C)C(=O)NCCCCCCCCCCC(=O)N2CCN(C(=O)OC(C)(C)C)CC2)nn1	.	86*	.	-14	0
CCCNC(=O)C[C@H]1C[C@H]2c3cc(NC(=O)Nc4ccc(F)cc4)ccc3O[C@H]2[C@@H](CO)O1	.	.	.	-6	.
CC(C)(C)OC(=O)NNC(=S)NCc1ccc(Cl)cc1	0.7	-6	73*	-1	0
CC1CCC2C(=O)N(c3ccc(NC4CCN(Cc5ccccc5)CC4)c([N+](=O)[O-])c3)C(=O)C2C1 (configuration not stated)	-2.8	-11	24	-3	0
O=C(Cc1cccs1)NCCS(=O)(=O)N1CCN(c2cccc(Cl)c2)CC1	.	10	.	-7	0
COc1ccc(C(C)(O)c2nc(-c3ccc(Cl)cc3)cs2)cc1 (configuration not stated)	.	.	.	-10	.
COc1ccc(/C=N\NC(=O)c2cc(O)c(O)c(O)c2)cc1CN1CCN(c2ccc(F)cc2)CC1	0.58	99*	1	11	0
CCCn1nnc(NC(=O)/C=C/c2ccc(C(C)C)cc2)n1	0.33	-1	8	0	0
COc1ccccc1CCNC(=O)CCn1c(=O)c2cccn2c2ccc(F)cc21	.	4	28	6	0
Cc1ccc(NC(=O)c2ccc(S(=O)(=O)N3CCCC3)cc2)nc1	.	-1	.	0	0
Cc1ccccc1NCc1ccc(O)c2ncccc12	0.82	0	71*	33	0
COc1ccc(Cc2nnc(N/N=C/c3ccc(O)cc3O)[nH]c2=O)cc1OC	0.63	-3	16	52*	0
Cc1ccc(S(=O)(=O)c2nc(-c3cccs3)oc2SCC(N)=O)cc1	.	-11	60*	-4	0
COc1ccc(N2CCN(C(c3cccs3)C(C)NC(=O)C(=O)N3CCOCC3)CC2)cc1 (configuration not stated)	.	-6	65*	5	0
CCC/C(=N/NC(=O)c1csc(C)c1C)c1ccc(Cl)s1	3.7*	-4	6	-2	0
O=C1C(=O)N(CCN2CCOCC2)C(c2ccccn2)/C1=C(/O)c1ccccc1 (configuration not stated)	.	-4	58	6	0
SMILES	Cl transport mod	Calb FLC	PHOSPHO1 inh	Cardio protect	Efflux pump mplx
O=C(CSc1nn(-c2ccccc2)c(=S)s1)NC(=O)NCc1ccco1	0.82	-5	78*	-9	0
O=C(O)CC/C(=C\c1cc([N+](=O)[O-])ccc1Cl)c1nc2ccccc2s1	-10*	47	0	-5	0
COc1ccccc1Nc1ncnc2c1c(C)c(C)n2CCO	.	2	18	-5	0
O=c1[nH]n2c(=O)c3c([nH]c2c1N=Nc1cccc(Cl)c1)CCCC3	-1.8	21	76*	4	0
O=C(CCS(=O)(=O)c1cccc2nsnc12)N1CC(=O)N(CCc2ccccc2)C(=O)C1	-1.6	-3	-7	10	0
COc1ccc(Cl)cc1-c1nc(-c2ccc(NC(=O)c3cccs3)cc2)no1	-0.18	38	21	56*	0
O=C(O)CC1SC(=O)N(CC(=O)c2ccccc2)C1=O (configuration not stated)	.	17	47	0	0
COc1ccc(N2C(=O)CC(Sc3ncn[nH]3)C2=O)c(OC)c1 (configuration not stated)	-0.54	-2	92*	-30	0
CCOCc1nnc(NC(=O)c2cc(Cl)ccc2OC)s1	-0.54	3	97*	1	0
Cc1cc(C)cc(N2C(=O)C=CC2=O)c1	.	.	.	-22	.
COc1ccc(/C=N/n2c(-c3cc(C)[nH]n3)n[nH]c2=S)cc1OC	-0.54	-4	93*	5	0
O=C(CSc1c2c(nc3ccccc13)CCCC2)NCc1ccco1	-0.034	12	-1	3	0
COc1ccccc1N1CSC2=C(C#N)C(c3ccc(SC)cc3)CC(=O)N2C1 (configuration not stated)	0.79	2	92*	10	0
CC(C)N(Cc1ccccc1)C(=O)COC(=O)c1c(F)cccc1F	.	.	.	8	0
CCOc1ccc2noc3c2c1C(=O)c1ccccc1-3	.	20	62*	27	0
Cc1ccc(C(=O)CC(=O)c2cc(Cl)ccc2O)cc1	.	27	12	-17	0
O=C(NCCC(=O)N1CCCCCCC1)c1ccc(Cl)cc1	.	-7	.	0	0
COC(=O)c1nc(NNC(=O)c2ccccc2)sc1-c1ccccc1	.	-1	.	6	0
N#CC1=C2SCN(Cc3ccccc3)CN2C(=O)CC1c1ccccc1F (configuration not stated)	-1.5	0	83*	-3	0
CC(=O)c1ccc(S(=O)(=O)N(C)CCCC(=O)N2CCN(c3ncccn3)CC2)cc1	.	.	.	-6	0
O=C(O)c1cc2c(N3CCC(Cc4ccccc4)CC3)ncnc2s1	-3.2	?	46	-4	0
COc1ccc(CCNC(=O)c2cc(C(=O)c3cc(C)ccc3O)cn(CCc3ccc(OC)cc3)c2=O)cc1	-0.26	6	-10	65*	0
CC(=O)c1cccc(NC(=O)C(C)OC(=O)Cc2n[nH]c(=O)c3ccccc23)c1 (configuration not stated)	.	-16	41	77*	0
COc1ccc(S(=O)(=O)N2CCCC2CNC(=O)C(=O)NCc2ccco2)cc1 (configuration not stated)	.	13	.	0	0
COC(=O)[C@H]1[C@H]2C[C@@H]3c4[nH]c5cc(OC)ccc5c4CCN3C[C@H]2C[C@@H](OC(=O)c2cc(OC)c(OC)c(OC)c2)[C@@H]1OC	.	.	.	-1	0
Cc1cc(C(F)(F)F)n2[nH]c(=O)c(N=Nc3ccccc3)c2n1	0.66	26	-5	6	0
CN(C)Cc1cc(O)c(CN(C)C)cc1O	.	-4	7	61*	0
Cc1ccc(S(=O)(=O)CNC(=S)c2ccc3ccccc3c2)cc1	-0.064	0	86*	1	0
Clc1ccccc1-c1nnc2sc(-c3ccco3)nn12	-2.4	16	41	3	0

Screens: PubChem BioAssay, several laboratories
